From PubChem
An excerpt weighted towards active compounds, which were near 3.8% of everything screened.
HSF1 inhib: HSF1 inhibitors in luciferase reporter cells, primary screen, cell-based, NIH3T3, luminescence; 300,000 compounds, 0.77% hits; activity change, negative = inhibition, % at 7.5 µM (by protocol); NIH3T3-HGL HSE-luciferase, MG132-induced, luminescence 8 h; active compounds read low; AID 2098, 2009;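 active means more than half of replicate wells show activity change below -50%, luminescence cut by over half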;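 further: luciferase reports HSF-1 transcriptional activity via heat shock element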
HSP90 refold inh: HSP90 inhibitors, primary screen, cell lysate, luminescence | Heat shock protein HSP 90 (rabbit reticulocyte lysate; luciferase refolding) | Rabbit reticulocyte lysate, luciferase refolding luminescence, 3 h | inhibition, % at 5.6 µM | 290,000 compounds, 0.91% hits;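 active means inhibition above the screen-wide mean plus 3 SD, computed separately per campaign, cut at about 16% in these data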;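 further: inhibitors lower the luminescence because luciferase stays unfolded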
Hsp70 act: Hsp70 transcriptional activators, primary screen, cell-based, HeLa, Hsp70 promoter luciferase, luminescence, 10 µM; 200,000 compounds, 0.04% hits; AID 1203, 2008; HeLa Hsp70 promoter luciferase reporter; scaled: vehicle 0, proteasome-inhibitor control 100%; activation, % at 10 µM;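 active means activation above the mean across all tested compounds plus 3 SD, cutoff set per campaign, cut at about 5.5% in these data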
NALP1 inh: NALP1 inflammasome inhibitors in reconstituted yeast, colorimetric, S. cerevisiae, triplicate retest | S. cerevisiae NALP1/ASC/caspase-1 growth, X-gal OD620, 72 h | inhibition, % at 10 µM | 280,000 compounds, 0.61% hits | AID 2071, 2009; in the data active means inhibition mostly above about 24%, no sharp cut-off; inactive means mostly below about 32%
HSF-1 act: HSF-1 activators, primary screen, NIH3T3-HGL cells, MG132 stress, luminescence, single point; 300,000 compounds, 1.7% hits; activation, % at 9 µM; NIH3T3-HGL HSF-1 luciferase reporter, 8 h; 100% = twice DMSO control signal;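 active means mean replicate activation of at least 50% with a set share of replicates each reaching 50%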
p-CIP stab down: p/CIP-EGFP fusion destabilizers, primary screen, fluorescence, F442A cells; 290,000 compounds, 0.01% hits; AID 1984, 2009; decrease of EGFP signal, % at 10 µM; Q05BA5; 16 h;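 active means EGFP signal decrease of at least 30% at 10 µM or well 3 SD below plate mean, unless failing retest; inactive means the rest, including hits failing retest or dose response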
HSP90 confirm: HSP90 inhibitors, confirmation, cell lysate, luminescence; shares compounds with HSP90 refold inh; rabbit reticulocyte lysate, luciferase refolding luminescence, 3 h; inhibition, % at 5.9 µM; 2,300 compounds, 64% hits; AID 1846, 2009; in the data active means inhibition above about 18%
luciferase ctr: firefly luciferase inhibitors, HSP90 counter-screen, confirmation, artefact control for HSP90 inhibitor project, biochemical, luminescence, triplicate; inhibition, % at 5.9 µM; shares compounds with HSP90 refold inh; 2,300 compounds, 48% hits; purified native firefly luciferase;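 active means inhibition above the mean inhibition of all tested sample wells plus 3 SD, cut at about 10% in these data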
Target sequence (P08659 whole entry, looked up): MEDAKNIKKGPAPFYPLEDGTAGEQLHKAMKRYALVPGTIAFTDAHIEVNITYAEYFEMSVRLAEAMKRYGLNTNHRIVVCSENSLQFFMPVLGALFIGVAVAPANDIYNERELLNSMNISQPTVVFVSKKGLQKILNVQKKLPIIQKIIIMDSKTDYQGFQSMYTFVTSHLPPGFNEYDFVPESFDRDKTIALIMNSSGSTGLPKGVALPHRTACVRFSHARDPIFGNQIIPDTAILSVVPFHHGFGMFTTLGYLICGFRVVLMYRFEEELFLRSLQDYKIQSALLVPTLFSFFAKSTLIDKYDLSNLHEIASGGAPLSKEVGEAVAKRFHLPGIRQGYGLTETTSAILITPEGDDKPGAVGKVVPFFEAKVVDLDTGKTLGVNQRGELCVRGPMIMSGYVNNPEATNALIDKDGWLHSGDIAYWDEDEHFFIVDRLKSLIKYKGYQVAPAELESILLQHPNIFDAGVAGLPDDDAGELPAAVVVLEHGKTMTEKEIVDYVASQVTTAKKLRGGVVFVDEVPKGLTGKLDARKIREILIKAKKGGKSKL
Of the large screens only hits and unclear results are named; the others gave an inactive call (follow-up assays come after a bar, where shown).

Cc1ccc(C(=O)NC(=C(Cl)Cl)S(=O)(=O)c2ccc(C)cc2)cc1	none
CCOc1ccc(CNCCCSc2ncccn2)cc1	none (no result: Hsp70 act)
O=c1c(C=NCc2cccnc2)c(C(F)(F)F)[nH]n1-c1nc2ccccc2s1	HSP90 refold inh 42 | HSP90 confirm 35 | luciferase ctr 11
COc1ccc(C2(C)CC(C)(C)Nc3ccccc32)cc1 (configuration not stated)	none (no result: Hsp70 act)
CCOC(=O)c1ccc(NC(=O)C2CC(=O)N=C(N)S2)cc1 (configuration not stated)	none (no result: HSF1 inhib, HSF-1 act)
COc1ccc(C(=O)Nc2ccccc2C(=O)NCc2cccnc2)cc1	none (no result: Hsp70 act)
CCCCN=C1NN=C(c2ccc3c(c2)OCCO3)CS1	HSP90 refold inh 52 | HSP90 confirm 42 | luciferase ctr 35
CC1=C(C(=O)Nc2ccccn2)C(c2ccc(Br)cc2)NC(=S)N1 (configuration not stated)	none
O=[N+]([O-])/C(C(=C(Cl)Cl)N1CCOCC1)=C1\NCCO1	none
C=C1C(=O)O[C@@H]2[C@H]1[C@@H](OC(=O)/C(C)=C/C)C/C(C)=C\C(=O)/C=C(\C)[C@@H]2O	none (no result: HSP90 refold inh, Hsp70 act)
COc1ccc(C(=O)N2CCOCC2)cc1S(=O)(=O)N1CCCc2ccccc21	HSP90 refold inh 20.1 | HSP90 confirm inactive | luciferase ctr inactive
C#CCn1cc(/C=C2\NC(=O)NC2=O)c2ccccc21	HSP90 refold inh 67.0 (no result: Hsp70 act) | HSP90 confirm 53.4 | luciferase ctr inactive
CCCOc1ccc2cc(-c3ccccn3)c(=O)oc2c1	HSP90 refold inh 36.0 | HSP90 confirm 85.0 | luciferase ctr 79.6
O=C(CSc1ccc2ccccc2c1)NC1CCCc2ccccc21 (configuration not stated)	none
O=C(Nc1c(F)cccc1F)c1cnc(N2CCN(c3ccccn3)CC2)c2ccccc12	none
O=C(N/N=C/c1ccc(-c2ccccc2[N+](=O)[O-])o1)c1cccnc1	HSP90 refold inh 31.9 | HSP90 confirm inactive | luciferase ctr inactive
C[C@@H](CN=[N+]=[N-])CN1CC[C@H](O)CCC1=O	none (no result: Hsp70 act)
CCc1ccc(NC(=O)CNC(=O)[C@@H]2Cc3ccccc3CN2)cc1	none (no result: Hsp70 act)
COc1ccc(C(=O)Nc2nnc(SCC(=O)NC3CC3)s2)cc1	HSP90 refold inh 23 (no result: Hsp70 act) | HSP90 confirm 29 | luciferase ctr 16
C#CCOCCOCCOCCNc1nc(N2CCN(C(=O)[C@H](Cc3cc4ccccc4[nH]3)n3cc([C@@H](N)C(C)CC)nn3)CC2)nc(N2CCN(C(=O)[C@H](Cc3cc4ccccc4[nH]3)n3cc([C@@H](N)Cc4ccc(O)cc4)nn3)CC2)n1 (some centres not stated)	HSP90 refold inh 21.1 | HSP90 confirm 27.2 | luciferase ctr inactive
Cc1cccc(-c2cc3nc4c(c(N5CCOCC5)n3n2)CCCC4)c1	HSP90 refold inh 40 (no result: HSF1 inhib, HSF-1 act) | HSP90 confirm 59 | luciferase ctr 58
CC(C)(C)c1ccc(C(=O)Nc2cnccn2)cc1	HSP90 refold inh 18 | HSP90 confirm 50 | luciferase ctr 37
Cc1ccc(-c2nc3ncccc3o2)cc1NC(=O)C(C)C	none (no result: Hsp70 act)
Cc1nnn(-c2nonc2N)c1C(=O)NNC(=O)c1ccc(Cl)c(Cl)c1	none
O=C1C(=O)N(CCN2CCOCC2)C(c2ccccc2F)/C1=C(\O)c1ccc(S(=O)(=O)N2CCOCC2)cc1 (configuration not stated)	none (no result: Hsp70 act)
CC(=O)N(/N=C1\Sc2ccccc2C1=O)c1cccc(C)c1	HSP90 refold inh 39.9 | HSP90 confirm 75.9 | luciferase ctr inactive
O=C(O)/C=C/c1cnn(-c2ccccc2)c1	HSP90 refold inh 53 | HSP90 confirm 59 | luciferase ctr 38
COc1ccc(C(O)C(CN2CCOCC2)c2ccccc2)cc1F (configuration not stated)	none
Cc1ccccc1CS(=O)(=O)c1ncc(Cl)c(C(=O)Nc2ccc(F)cc2)n1	none (no result: Hsp70 act)
O=C(O)c1cccc(NC(=S)NC(NC(=O)c2ccccc2[N+](=O)[O-])C(Cl)(Cl)Cl)c1 (configuration not stated)	none
CC(=O)Nc1ccc(OS(=O)(=O)c2ccc([N+](=O)[O-])cc2)cc1	HSP90 refold inh 54.6 | HSP90 confirm 75.7 | luciferase ctr inactive
Nn1cnnc1N/N=C/c1cccc(Cl)c1Cl	HSF-1 act inconclusive (no result: Hsp70 act)
CCc1nnc(N/N=C/c2ccc(N3CCC(C)CC3)c([N+](=O)[O-])c2)n1N	HSP90 refold inh 21 | HSP90 confirm inactive | luciferase ctr inactive
COc1ccc(C(=O)O/N=C(\N)c2ccc(OC)c(OC)c2)c(OC)c1	none (no result: Hsp70 act)
CC1CCC2(CC1)SCC(=O)N2c1ccccc1 (configuration not stated)	none
Cc1ccc(C(=O)NCCn2cc(SCC(=O)Nc3cc(C)on3)c3ccccc32)cc1	HSP90 refold inh 29 | HSP90 confirm 31 | luciferase ctr inactive
Cc1ccc(C2=NCN(c3ccc(C(=O)O)cc3)C(=S)N2)cc1	HSP90 refold inh 22 | HSP90 confirm 18 | luciferase ctr inactive
CCC(=O)Nc1ccc2nc(C3CC3)n(Cc3ccc(C(C)(C)C)cc3)c(=O)c2c1	HSF1 inhib -59.0, HSP90 refold inh 21.5 (no result: Hsp70 act, NALP1 inh) | HSP90 confirm 20.8 | luciferase ctr 17.0
N#CC1=C(N)Oc2n[nH]c(-c3cccs3)c2C1c1ccsc1 (configuration not stated)	HSP90 refold inh 21 | HSP90 confirm inactive | luciferase ctr inactive
CN(C)C(=O)C12CCC(C)(C(=O)C1Br)C2(C)C (configuration not stated)	none (no result: Hsp70 act)
Cc1onc(-c2ccccc2Cl)c1C(=O)N1CCCCC1	none (no result: Hsp70 act)
Cc1nc(NC(N)=S)sc1C(=O)Nc1ccccc1	HSP90 refold inh 18.8 | HSP90 confirm 25.9 | luciferase ctr inactive
COc1cc(OC)cc(C(=O)O/N=C(\N)c2ccncc2)c1	none
Cn1cccc1C(=O)NC(=O)COC(=O)C12CC3CC(CC(O)(C3)C1)C2	HSF1 inhib -61, HSP90 refold inh 43 | HSP90 confirm 54 | luciferase ctr 44
COc1ccc(C(=O)O/N=C(\N)c2ccccn2)c(OC)c1	HSP90 refold inh 43 (no result: Hsp70 act) | HSP90 confirm inactive | luciferase ctr inactive
O=C(CSC(=S)N1CCCC1)c1ccccc1	HSP90 refold inh 19, HSF-1 act 55 (no result: Hsp70 act) | HSP90 confirm 43 | luciferase ctr 44
CCOC(=O)NC(=O)CSc1ccccn1	none
